# Sampled rows, rich in hits. Any-hit rate of the full collection: about 7.4%.
# ELG1 genotoxic: inducers of genotoxicity in HEK293T ELG1-luciferase cells; AID 504466; Potency, µM (top dose mostly 46 µM), hits mostly activators; 330,000 tested, 1.3% active; HEK293T ELG1-luciferase reporter, luminescence, 16 h; note: nearly all actives have a fitted effect of over 60% in size
#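 After overnight (16 hr) compound treatment at 37 °C, ELG1-luciferase HEK293T cells were lysed with ONE-Glo; luminescence quantified 30 min later at room temperature.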
# FLuc counter: firefly luciferase modulation, counter-screen for miR-21 project | P08659 | purified FLuc, Km substrates, luminescence inhibition | Potency, µM (highest dose often 57.5 µM), usual class: inhibitors | 360,000 tested, 6.9% active; note: nearly all actives have a fitted effect of over 55% in size
# Target sequence (P08659 whole entry, looked up): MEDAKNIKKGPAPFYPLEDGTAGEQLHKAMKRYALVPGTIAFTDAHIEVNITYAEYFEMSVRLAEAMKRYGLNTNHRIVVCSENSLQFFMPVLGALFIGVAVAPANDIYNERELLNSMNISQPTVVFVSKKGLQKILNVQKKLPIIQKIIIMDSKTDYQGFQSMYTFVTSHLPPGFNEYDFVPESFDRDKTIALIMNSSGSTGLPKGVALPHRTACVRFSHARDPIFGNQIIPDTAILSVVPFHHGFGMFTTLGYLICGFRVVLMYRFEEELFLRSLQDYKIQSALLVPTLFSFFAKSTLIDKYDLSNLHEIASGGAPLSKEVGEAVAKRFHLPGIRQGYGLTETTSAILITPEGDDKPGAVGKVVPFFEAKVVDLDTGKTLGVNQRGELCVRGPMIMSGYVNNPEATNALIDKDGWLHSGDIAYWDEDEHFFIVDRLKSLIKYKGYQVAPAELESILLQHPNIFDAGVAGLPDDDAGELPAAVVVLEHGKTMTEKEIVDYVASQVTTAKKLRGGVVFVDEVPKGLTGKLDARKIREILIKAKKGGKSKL
#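 Biochemical qHTS of compounds, final roughly 60 µM downward over six points, against 10 nM purified firefly luciferase using Km concentrations of substrates (10 uM D-luciferin, 10 uM ATP) in Tris acetate pH 7.5 buffer; luminescence output.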
# NPC1 promoter act: NPC1 promoter activation; Huh7 NPC1 promoter luciferase reporter, 24 h; Potency, µM (doses to about 9.22 µM), actives largely listed as activators; 320,000 tested, 2.4% active; note: nearly all actives have a fitted effect of over 60% in size
#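 Compounds in DMSO were transferred onto Huh7 NPC1-luciferase reporter cells pre-incubated 2 h; after 24 h at 37 °C, Amplite reagent was dispensed and luminescence recorded 10 min later.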
# SMN2 splice up: SMN2 splice variant enhancement | HEK293 SMN2-luciferase splicing reporter, luminescence, 30-36 h | Potency, µM (highest dose often 46.1 µM), usual class: activators | 210,000 tested, 2.8% active | AID 1458; note: nearly all actives have a fitted effect of over 55% in size
#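 HEK293 cells carry an SMN2 minigene-luciferase reporter in which exon 7 inclusion puts luciferase in frame. Cells were seeded at 2000 cells/well, attached for 10-12 hours, then exposed to compounds for 30-36 hours at 37C before ONE-Glo luminescence.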
# Rab9 prom act: Rab9 promoter activation. Huh7 Rab9 promoter-luciferase reporter, luminescence, 24 h. Potency, µM (series often up to 9.22 µM), hits mostly activators. 320,000 tested, 2.8% active; note: nearly all actives have a fitted effect of over 60% in size
#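 Luminescence read-out: Huh7 cells stably expressing Rab9-luciferase, treated 24 h with compound at 37 °C, then lysed with luciferase reagent for 10 min at ambient before reading.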
# KinaseGlo FLuc: counter-screen: inhibitors of Kinase-Glo firefly luciferase | Q27757 | Kinase-Glo luciferase, ATP luminescence, 8 min | Potency, µM (top dose mostly 38.3 µM), most hits filed as inhibitors | 200,000 tested, 0.28% active | AID 1379; note: nearly all actives have a fitted effect of over 60% in size
#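 Compounds were added to a substrate mix at pH 7.2 (50 mM imidazole, 10 uM ATP, within the enzyme's linear range), followed by Kinase-Glo detection reagent; luminescence was measured after 8 minutes at ambient temperature.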
# A number is an active result; n = inactive; u = inconclusive; x = no result given; [ ] = remark or other dose. Calls come from the whole dose curve; as a rule, active = well fitted curve in the direction sought with a large enough effect; inconclusive = small, poorly fitted or top-dose-only effect, or another doubt; inactive = no such curve, though single readings can be large; an effect the other way counts as inactive or inconclusive.
SMILES,ELG1 genotoxic,FLuc counter,NPC1 promoter act,SMN2 splice up,Rab9 prom act,KinaseGlo FLuc
CCn1c(CNC(=O)c2ccc(F)cc2)cc2ccccc21,n,n,n,x,n,x
CCC1CN(C(=O)N2CCC(C(=O)NCCC3=CCCCC3)CC2)c2ccccc2O1 (stereo not drawn),x,n,x,x,x,x
O=C(c1cnn(-c2ccccc2)c1)c1ccc2ccccc2c1O,u,7.6µM,u,13µM,u,n
O=C(O)CCCn1cc(NC(=O)c2sc3ccccc3c2Cl)cn1,n,26.9µM,n,x,n,x
COCCCN1C(=O)c2ccc(C(=O)NCCc3ccccc3)cc2C1=O,u,6µM,n,x,u,x
O=C(c1ccc(Cc2nc3ccccc3[nH]2)cc1)N1CCCCC1,x,x,x,x,x,n
CCNC(=S)N/N=C/c1cn(Cc2ccc(F)cc2)c2ccccc12,n,n,n,n,n,n
COc1cc(OC)cc(-c2cc3nc(C)c(CCC(=O)O)c(C)n3n2)c1,n,15µM,n,n,n,n
O=C(NC(=S)Nc1ccc(N2CCCCC2)cc1)c1ccco1,u,3.4µM,1µM,x,1.1µM,n
OCC1(Cc2ccccc2F)CCCN(CC2CCCCC2)C1 (stereo not drawn),n,n,n,x,n,x
COc1ccc(NC(=O)c2sc3nc(N4CCOCC4)c4c(c3c2N)CCCC4)c(OC)c1,n,n,n,x,n,x
O=C1CC(c2nnc(Cc3ccc(F)cc3Cl)o2)CN1c1ccccc1 (stereo not drawn),x,n,x,n,x,x
CCOc1ccc(N=C2NC(=O)S/C2=C\c2ccc(Cl)cc2)cc1,n,n,n,n,n,n
COc1ccc(CC(=O)Nc2ccc(N3CCOCC3)cc2)cc1OC,n,n,n,x,n,x
COc1ccccc1CC(=O)Nc1ccc2c(c1)OC1(CCCC1)O2,n,x,x,x,x,x
Cc1ccc(C(=O)NCC(=O)OCC(=O)c2cc(C)n(Cc3ccco3)c2C)cc1,n,24µM,n,x,n,x
CC(C)(C)n1ncc2c(=O)n(CC(=O)NCc3ccc(F)cc3)cnc21,4.11µM,4.26µM,0.501µM,8.91µM,0.355µM,n
COc1cccc(C(=O)Nc2ccc3nc(N4CCC(C)CC4)cc(C)c3c2)c1,x,n,x,n,x,x
O=C(c1ccc(NC2=NC3CS(=O)(=O)CC3S2)cc1)N(CCO)Cc1ccccc1 (stereo not drawn),n,n,n,x,n,x
CC(C)c1ccccc1NC(=O)Cn1c(/C=C/c2ccccc2)nc2ccccc21,u,21µM,n,x,n,x
Cc1cc(NC(=O)c2cccc([N+](=O)[O-])c2)no1,n,n,n,x,n,x
CCN(CC)S(=O)(=O)c1cccc(C(=O)Nc2ccccc2C(=O)Nc2ccc(OC)cc2)c1,x,8.49µM,x,x,x,x
CC(=O)c1c[nH]c(C(=O)NC2CCCCCC2)c1,n,n,n,x,n,x
Cc1ccc(NC(=O)Cn2c(C)cc(C)c(C#N)c2=O)c(Cl)c1,n,n,n,n,n,n
CCN(CC)c1ccc(C(=O)Nc2cccc(F)c2)cc1,u,u,0.79µM,8.9µM,1.1µM,n
SMILES,ELG1 genotoxic,FLuc counter,NPC1 promoter act,SMN2 splice up,Rab9 prom act,KinaseGlo FLuc
CC(C)Cc1nn2cc(-c3cccc(Br)c3)nc2s1,x,0.43µM,x,n,x,x
COc1ccccc1C1=NNC(=NCc2ccccc2)SC1,n,u,n,n,n,n
CC1(C(=O)OCC(=O)Nc2ccc3ccccc3c2)CC1(Cl)Cl (stereo not drawn),n,19µM,n,n,n,n
COc1cccc2cc(-c3ccccc3)c(=O)oc12,u,8.5µM,2.5µM,11µM,2.8µM,u
O=C(N/N=C/c1ccc2c(c1)OCO2)c1cccnc1,n,27µM,n,x,n,x
COc1ccc(S(=O)(=O)Nc2ccc(-c3ccc4nncn4n3)cc2)c(OC)c1,n,n,n,x,n,x

# Screening data deposited in PubChem BioAssay by National Center for Advancing Translational Sciences (NCATS).
